Test results reported in PubChem BioAssay (Tox21).
Several values for one entry are separate records, joined by “and”; a condition that tells them apart may be missing. Equal entries are not always repeated. Inconclusive results are not listed. Where a structure was tested more than once in an assay, its records may differ in their call. Activity calls are given as the source filed them. Calls come from the whole dose curve; as a rule, active = well fitted curve in the direction sought with a large enough effect in the repeat runs; inconclusive = weak or mixed curves; inactive = no such curve, though single readings can be large; an effect the other way counts as inactive or inconclusive.

Test: qHTS assay for identifying genotoxic compounds that show differential cytotoxicity against isogenic chicken DT40 cell lines with known DNA damage response pathways - wild type cell line (AID 743012); note: nearly all actives have a fitted effect of over 60% in size; note: potency is the fitted concentration of half-maximal effect
Settings: DT40 wild type chicken cells viability, CellTiter-Glo, 40 h; series mostly up to 68.4 µM; activity change, negative = cytotoxicity: at the top concentration
Summary of the method: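 Cytotoxicity in repair-proficient parental chicken DT40 cells serves as the comparator for Rad54/Ku70- and Rev3-deficient lines. Cells were exposed to compounds for 40 h at 37 C/5% CO2, and ATP-based luminescence (CellTiter-Glo) measured viability.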
% is set by controls: 0 for no effect and ±100 for the full control effect.

SMILES | activity change, negative = cytotoxicity | Potency
ClCCCCl | 2.36% [at 95 µM] (inactive) | –
CC[C@H](N)c1ccccc1 | 1.06% (inactive) | –
COC(=O)[C@@H](N)CCCN/C(N)=N/[N+](=O)[O-] | 5.91% (inactive) | –
CCN(CC)CCOC(=O)C(O)(c1ccccc1)c1ccccc1 | -2.05% (inactive) | –
BrCCc1ccccc1 | -4.2% [at 95 µM] (inactive) | –
CCNc1nc(Cl)nc(NC(C)(C)C)n1 | -24.9% (inactive) | –
CCOC(=O)N(C)N=O | 9.11% (inactive) | –
OCC(Cl)CCl (stereo not given) | 4.57% (inactive) | –
CCCOc1nn(C(=O)NS(=O)(=O)c2ccccc2C(=O)OC)c(=O)n1C | 3.82% (inactive) | –
CCN[C@@H](C)Cc1ccccc1 | -14.9% [at 95 µM] (inactive) | –
ClCCCCCCCl | 27.3% (inactive) | –
CCOC(=O)CC(SP(=S)(OC)OC)C(=O)OCC (stereo not given) | -10.9% (inactive) | –
CC(C)(C)C(=O)Cl | -4.68% [at 95 µM] (inactive) | –
CCCCOC(C)=O | -0.399% [at 95 µM] (inactive) | –
O=S1(=O)OCCO1 | 17.8% [at 95 µM] (inactive) | –
CCOP(=S)(OCC)SCCl | -15.3% (inactive) | –
Clc1nc(Cl)nc(Nc2ccccc2Cl)n1 | 26.2% (inactive) | –
CN1COCN(Cc2cnc(Cl)s2)/C1=N\[N+](=O)[O-] | 9.56% (inactive) | –
CCC1(c2ccccc2)C(=O)N(COC)C(=O)N(COC)C1=O | 4.04% (inactive) | –
CC[C@H](O)C(C[C@H](C)N(C)C)(c1ccccc1)c1ccccc1 | – | 62.3 µM (active)
Clc1ccc(C(Cl)(Cl)Cl)cn1 | -0.886% (inactive) | –
O=C(Cl)c1ccccc1 | 9.85% [at 95 µM] (inactive) | –
BrCC1CO1 (stereo not given) | 24.7% [at 95 µM] (inactive) | –
NCCOS(=O)(=O)O | 3.1% (inactive) | –
CN(C)C1CCCCC1 | 22.1% (inactive) | –
CN=CNc1ccc(C)cc1C | 9.7% (inactive) | –

Test: qHTS assay for identifying genotoxic compounds that show differential cytotoxicity against isogenic chicken DT40 cell lines with known DNA damage response pathways - Rev3 mutant cell line (AID 743014); note: nearly all actives have a fitted effect of over 55% in size; note: potency is the fitted concentration of half-maximal effect
Settings: chicken DT40 Rev3-/- viability, CellTiter-Glo, 40 h; series mostly up to 68.4 µM; activity, negative = cytotoxicity: at the top concentration

SMILES | activity, negative = cytotoxicity | Potency
CC[C@H](N)c1ccccc1 | 6.74% (inactive) | –
CCOC(=O)c1ncn2c1CN(C)C(=O)c1c(I)cccc1-2 | -5.26% (inactive) | –
CCN[C@@H](C)Cc1cccc(C(F)(F)F)c1 | – | 16.9 µM (active)
BrCCc1ccccc1 | -1.3% [at 95 µM] (inactive) | –
OCC(Cl)CCl (stereo not given) | 4.12% (inactive) | –
ClCCCCCCCl | 1.3% (inactive) | –
CCOC(=O)CC(SP(=S)(OC)OC)C(=O)OCC (stereo not given) | – | inactive and 64.8 µM (active)
CC(C)(C)C(=O)Cl | -7.2% [at 95 µM] (inactive) | –
CCCCOC(C)=O | 1.79% [at 95 µM] (inactive) | –
CCN(CC)C1CCCCC1 | -4.6% (inactive) | –
O=S1(=O)OCCO1 | -0.268% [at 95 µM] (inactive) | –
CCOP(=S)(OCC)SCCl | 2.94% (inactive) | –
COc1ccccc1OC | -19.8% (inactive) | –
CCC1(c2ccccc2)C(=O)N(COC)C(=O)N(COC)C1=O | -3.12% (inactive) | –
O=P(O)(O)c1ccccc1 | 0.231% (inactive) | –
CCOC1Oc2ccc(OS(C)(=O)=O)cc2C1(C)C (stereo not given) | – | 27.1 µM (active)
N#CC(Br)(Br)C(N)=O | – | 61.1 µM (active)
CCCCS(=O)(=O)Cl | -3.94% (inactive) | –
Clc1ccc(C(Cl)(Cl)Cl)cn1 | – | 61.1 µM (active)
O=C(Cl)c1ccccc1 | 6.98% [at 95 µM] (inactive) | –
BrCC1CO1 (stereo not given) | – | 61.4 µM (active)
NCCOS(=O)(=O)O | 1.17% (inactive) | –
CN=CNc1ccc(C)cc1C | -8.17% (inactive) | –

Test: qHTS assay for identifying genotoxic compounds that show differential cytotoxicity against isogenic chicken DT40 cell lines with known DNA damage response pathways - Rad54/Ku70 mutant cell line (AID 743015); note: nearly all actives have a fitted effect of over 60% in size; note: potency is the fitted concentration of half-maximal effect
Settings: DT40 Rad54/Ku70 mutant viability, CellTiter-Glo, 40 h; series mostly up to 66.8 µM; activity change, negative = cytotoxicity: at the top concentration

SMILES | activity change, negative = cytotoxicity | Potency
ClCCCCl | 3.41% [at 95.1 µM] (inactive) | –
CC[C@H](N)c1ccccc1 | 4.81% (inactive) | –
COC(=O)[C@@H](N)CCCN/C(N)=N/[N+](=O)[O-] | 0.307% (inactive) | –
CCN[C@@H](C)Cc1cccc(C(F)(F)F)c1 | – | 21.3 µM (active)
CCN(CC)CCOC(=O)C(O)(c1ccccc1)c1ccccc1 | 2.14% (inactive) | –
BrCCc1ccccc1 | 0.495% [at 95.1 µM] (inactive) | –
CCC(=O)OC1(c2ccccc2)CCN(C)CC1 | -18.1% [at 95.1 µM] (inactive) | –
OCC(Cl)CCl (stereo not given) | -3.38% (inactive) | –
CCCOc1nn(C(=O)NS(=O)(=O)c2ccccc2C(=O)OC)c(=O)n1C | -0.483% (inactive) | –
ClCCCCCCCl | -1.68% (inactive) | –
CCOC(=O)CC(SP(=S)(OC)OC)C(=O)OCC (stereo not given) | – | inactive and 58.8 µM (active)
CC(C)(C)C(=O)Cl | 4.72% [at 95.1 µM] (inactive) | –
CCCCOC(C)=O | 9.02% [at 95.1 µM] (inactive) | –
O=S1(=O)OCCO1 | 1.7% [at 95.1 µM] (inactive) | –
CCOP(=S)(OCC)SCCl | -1.53% (inactive) | –
COc1ccccc1OC | -11.2% (inactive) | –
Clc1nc(Cl)nc(Nc2ccccc2Cl)n1 | 14.7% (inactive) | –
CN1COCN(Cc2cnc(Cl)s2)/C1=N\[N+](=O)[O-] | -10.3% (inactive) | –
CCOP(=S)(OCC)Oc1ccc(Cl)cc1Cl | -21.6% (inactive) | –
CCC1(c2ccccc2)C(=O)N(COC)C(=O)N(COC)C1=O | 3.56% (inactive) | –
O=P(O)(O)c1ccccc1 | 17.7% (inactive) | –
CCOC1Oc2ccc(OS(C)(=O)=O)cc2C1(C)C (stereo not given) | – | 54 µM (active)
N#CC(Br)(Br)C(N)=O | – | 61.1 µM (active)
CCCCS(=O)(=O)Cl | 12.8% (inactive) | –
Clc1ccc(C(Cl)(Cl)Cl)cn1 | 0.467% (inactive) | –
O=C(Cl)c1ccccc1 | 1.06% [at 95.1 µM] (inactive) | –
BrCC1CO1 (stereo not given) | -0.623% [at 95.1 µM] (inactive) | –
NCCOS(=O)(=O)O | -1.39% (inactive) | –
CN(C)C1CCCCC1 | 9.03% (inactive) | –
CN=CNc1ccc(C)cc1C | -12.6% (inactive) | –

Test: qHTS assay to identify small molecule antagonists of the androgen receptor (AR) signaling pathway - cell viability counter screen (AID 743033; note: nearly all actives have a fitted effect of over 45% in size)
Settings: AR-bla HEK293 viability, CellTiter-Glo luminescence, 16 h; series mostly up to 58.5 µM; activity change, negative = cytotoxicity: at the top concentration

SMILES | activity change, negative = cytotoxicity
ClCCCCl | -12% [at 78.9 µM] (inactive)
CC[C@H](N)c1ccccc1 | -0.167% (inactive)
CCOC(=O)c1ncn2c1CN(C)C(=O)c1c(I)cccc1-2 | -0.481% (inactive)
CCN[C@@H](C)Cc1cccc(C(F)(F)F)c1 | 0.339% (inactive)
CCN(CC)CCOC(=O)C(O)(c1ccccc1)c1ccccc1 | 2.11% (inactive)
BrCCc1ccccc1 | 2.19% [at 78.9 µM] (inactive)
CCC(=O)OC1(c2ccccc2)CCN(C)CC1 | -3.02% [at 78.9 µM] (inactive)
C[C@@H](N)[C@@H](O)c1ccccc1 | 9.47% [at 27 µM] (inactive)
CCNc1nc(NCC)nc(SC)n1 | -4.12% (inactive)
CCNc1nc(Cl)nc(NC(C)(C)C)n1 | 1.06% (inactive)
CCOC(=O)N(C)N=O | -0.496% (inactive)
OCC(Cl)CCl (stereo not given) | 0.517% (inactive)
CCN[C@@H](C)Cc1ccccc1 | 0.742% [at 78.9 µM] (inactive)
ClCCCCCCCl | 4.04% (inactive)
CCOC(=O)CC(SP(=S)(OC)OC)C(=O)OCC (stereo not given) | 10.1% (inactive)
C=C(C)[C@H]1CN[C@H](C(=O)O)[C@H]1CC(=O)O | -2.13% (inactive)
CC(C)(C)C(=O)Cl | 10.2% [at 78.9 µM] (inactive)
CCCCOC(C)=O | 1.84% [at 78.9 µM] (inactive)

SMILES | activity change, negative = cytotoxicity
CNC(=O)Oc1cc(C)c(N(C)C)c(C)c1 | -0.142% (inactive)
CCN(CC)C1CCCCC1 | 0.642% (inactive)
O=S1(=O)OCCO1 | -0.576% [at 78.9 µM] (inactive)
CCOP(=S)(OCC)SCCl | -23.9% (inactive)
COc1ccccc1OC | 0.413% (inactive)
Clc1nc(Cl)nc(Nc2ccccc2Cl)n1 | -4.08% (inactive)
CN1COCN(Cc2cnc(Cl)s2)/C1=N\[N+](=O)[O-] | -8.8% (inactive)
CCOP(=S)(OCC)Oc1ccc(Cl)cc1Cl | -7.9% (inactive)
CCC1(c2ccccc2)C(=O)N(COC)C(=O)N(COC)C1=O | 1.04% (inactive)
O=P(O)(O)c1ccccc1 | 1.04% (inactive)
CCCCS(=O)(=O)Cl | 5.98% (inactive)
CC[C@H](O)C(C[C@H](C)N(C)C)(c1ccccc1)c1ccccc1 | 3.8% [at 78.9 µM] (inactive)
Clc1ccc(C(Cl)(Cl)Cl)cn1 | 0.345% (inactive)
O=C(Cl)c1ccccc1 | 2.68% [at 78.9 µM] (inactive)
BrCC1CO1 (stereo not given) | 0.151% [at 78.9 µM] (inactive)
NCCOS(=O)(=O)O | 4.54% (inactive)
CN(C)C1CCCCC1 | -1.35% (inactive)
CN=CNc1ccc(C)cc1C | 11.7% (inactive)
